# According to paper PMC11006913:
# Columns and labels:
# Assay in all cases: PBM; 200 nM protein, PBS
# Conditions in all cases: dsDNA, one strand shown
# HESX1 [1] = molecular target: HESX1 (Homo sapiens, UniProt Q9UBX0 95-180, R165K)
# HESX1 [2] = molecular target: HESX1 (Homo sapiens, UniProt Q9UBX0 95-180)
# HESX1 [3] = molecular target: HESX1 (Homo sapiens, UniProt Q9UBX0 95-180, R109Q)
# HESX1 [4] = molecular target: HESX1 (Homo sapiens, UniProt Q9UBX0 95-180, P111T)
# HESX1 [5] = molecular target: HESX1 (Homo sapiens, UniProt Q9UBX0 95-180, F115L)
# SHOX [6] = molecular target: SHOX (Homo sapiens, UniProt O15266 103-189)
# ALX4 = ALX4 (Homo sapiens, UniProt Q9H161 200-286, Q225E)
# MSX2 = MSX2 (Homo sapiens, UniProt P35548 130-214, R199I)
# ALX1 [7] = molecular target: ALX1 (Homo sapiens, UniProt Q15699 118-204, L144V)
# ALX3 [8] = molecular target: ALX3 (Homo sapiens, UniProt O95076 139-225, N203Q)
# SHOX [9] = molecular target: SHOX (Homo sapiens, UniProt O15266 103-189, R173C)
# ALX1 [10] = molecular target: ALX1 (Homo sapiens, UniProt Q15699 118-204, L144R)
# ALX3 [11] = molecular target: ALX3 (Homo sapiens, UniProt O95076 139-225)
# PROP1 [12] = molecular target: PROP1 (Homo sapiens, UniProt O75360 56-141)
# PROP1 [13] = molecular target: PROP1 (Homo sapiens, UniProt O75360 56-141, R99H)
# ALX3 [14] = molecular target: ALX3 (Homo sapiens, UniProt O95076 139-225, L168Q)
# ALX3 [15] = molecular target: ALX3 (Homo sapiens, UniProt O95076 139-225, L168V)
# PROP1 [16] = molecular target: PROP1 (Homo sapiens, UniProt O75360 56-141, F88S)
# ALX1 [17] = molecular target: ALX1 (Homo sapiens, UniProt Q15699 118-204)
# ALX3 [18] = molecular target: ALX3 (Homo sapiens, UniProt O95076 139-225, N203S)
# Chain of ALX3 (Homo sapiens, UniProt O95076 139-225, N203S) (O95076 139-225 N203S): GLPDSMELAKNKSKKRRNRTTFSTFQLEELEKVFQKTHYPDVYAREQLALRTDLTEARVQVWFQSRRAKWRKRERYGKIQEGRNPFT
# Chain of ALX1 (Homo sapiens, UniProt Q15699 118-204) (Q15699 118-204): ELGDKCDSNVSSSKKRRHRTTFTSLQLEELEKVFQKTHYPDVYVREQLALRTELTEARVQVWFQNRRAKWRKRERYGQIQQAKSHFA
# Chain of ALX3 (Homo sapiens, UniProt O95076 139-225, L168Q) (O95076 139-225 L168Q): as the sequence (O95076 139-225 N203S) above, with L30Q, S65N counted along it
# Chain of HESX1 (Homo sapiens, UniProt Q9UBX0 95-180, P111T) (Q9UBX0 95-180 P111T): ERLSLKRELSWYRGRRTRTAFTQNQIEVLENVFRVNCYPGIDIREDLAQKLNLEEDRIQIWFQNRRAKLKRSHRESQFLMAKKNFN
# Chain of PROP1 (Homo sapiens, UniProt O75360 56-141, F88S) (O75360 56-141 F88S): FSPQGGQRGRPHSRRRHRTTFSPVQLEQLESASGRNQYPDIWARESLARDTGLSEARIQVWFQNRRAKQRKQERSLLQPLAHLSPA
# Chain of ALX3 (Homo sapiens, UniProt O95076 139-225, N203Q) (O95076 139-225 N203Q): as the sequence (O95076 139-225 N203S) above, with S65Q counted along it
# Chain of ALX4 (Q9H161 200-286 Q225E): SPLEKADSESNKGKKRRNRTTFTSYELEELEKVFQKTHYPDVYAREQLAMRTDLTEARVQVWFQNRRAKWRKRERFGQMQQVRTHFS
# Chain of PROP1 (Homo sapiens, UniProt O75360 56-141, R99H) (O75360 56-141 R99H): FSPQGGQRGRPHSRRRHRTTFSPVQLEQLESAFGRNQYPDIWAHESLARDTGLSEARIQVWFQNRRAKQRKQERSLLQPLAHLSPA
# Chain of ALX1 (Homo sapiens, UniProt Q15699 118-204, L144V) (Q15699 118-204 L144V): as the sequence (Q15699 118-204) above, with L27V counted along it
# Chain of MSX2 (P35548 130-214 R199I): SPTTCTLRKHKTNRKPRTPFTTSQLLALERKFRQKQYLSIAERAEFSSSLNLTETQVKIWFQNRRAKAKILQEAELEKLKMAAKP
# Chain of SHOX (Homo sapiens, UniProt O15266 103-189, R173C) (O15266 103-189 R173C): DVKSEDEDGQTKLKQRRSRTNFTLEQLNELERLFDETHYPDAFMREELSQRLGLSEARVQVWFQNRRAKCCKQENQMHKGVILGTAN
# Chain of ALX3 (Homo sapiens, UniProt O95076 139-225) (O95076 139-225): as the sequence (O95076 139-225 N203S) above, with S65N counted along it
# Chain of HESX1 (Homo sapiens, UniProt Q9UBX0 95-180, R165K) (Q9UBX0 95-180 R165K): as the sequence (Q9UBX0 95-180 P111T) above, with T17P, R71K counted along it
# Chain of HESX1 (Homo sapiens, UniProt Q9UBX0 95-180) (Q9UBX0 95-180): as the sequence (Q9UBX0 95-180 P111T) above, with T17P counted along it
# Chain of ALX1 (Homo sapiens, UniProt Q15699 118-204, L144R) (Q15699 118-204 L144R): as the sequence (Q15699 118-204) above, with L27R counted along it
# Chain of HESX1 (Homo sapiens, UniProt Q9UBX0 95-180, F115L) (Q9UBX0 95-180 F115L): as the sequence (Q9UBX0 95-180 P111T) above, with T17P, F21L counted along it
# Chain of SHOX (Homo sapiens, UniProt O15266 103-189) (O15266 103-189): as the sequence (O15266 103-189 R173C) above, with C71R counted along it
# Chain of ALX3 (Homo sapiens, UniProt O95076 139-225, L168V) (O95076 139-225 L168V): as the sequence (O95076 139-225 N203S) above, with L30V, S65N counted along it
# Chain of PROP1 (Homo sapiens, UniProt O75360 56-141) (O75360 56-141): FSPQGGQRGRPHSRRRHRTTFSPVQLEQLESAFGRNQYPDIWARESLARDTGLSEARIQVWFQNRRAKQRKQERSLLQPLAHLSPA
# Chain of HESX1 (Homo sapiens, UniProt Q9UBX0 95-180, R109Q) (Q9UBX0 95-180 R109Q): as the sequence (Q9UBX0 95-180 P111T) above, with R15Q, T17P counted along it
sequence,measurement,setting,value
GCAAGGGC,binding signal,HESX1 [1],"6.38 upbm affinity estimate (log intensity, higher = more binding, comparable within an allelic series)"
same,binding signal,HESX1 [2],"6.38 upbm affinity estimate (log intensity, higher = more binding, comparable within an allelic series)"
same,binding signal,HESX1 [3],"6.49 upbm affinity estimate (log intensity, higher = more binding, comparable within an allelic series)"
same,binding signal,HESX1 [4],"6.49 upbm affinity estimate (log intensity, higher = more binding, comparable within an allelic series)"
same,binding signal,HESX1 [5],"6.53 upbm affinity estimate (log intensity, higher = more binding, comparable within an allelic series)"
CTAATTAG,binding signal,HESX1 [1],"14 upbm affinity estimate (log intensity, higher = more binding, comparable within an allelic series)"
same,binding signal,SHOX [6],"13.6 upbm affinity estimate (log intensity, higher = more binding, comparable within an allelic series)"
same,binding signal,ALX4,"14.6 upbm affinity estimate (log intensity, higher = more binding, comparable within an allelic series)"
same,binding signal,HESX1 [2],"13.7 upbm affinity estimate (log intensity, higher = more binding, comparable within an allelic series)"
same,binding signal,MSX2,"13.6 upbm affinity estimate (log intensity, higher = more binding, comparable within an allelic series)"
same,binding signal,ALX1 [7],"12.5 upbm affinity estimate (log intensity, higher = more binding, comparable within an allelic series)"
same,binding signal,ALX3 [8],"8.69 upbm affinity estimate (log intensity, higher = more binding, comparable within an allelic series)"
same,binding signal,SHOX [9],"11.1 upbm affinity estimate (log intensity, higher = more binding, comparable within an allelic series)"
same,binding signal,ALX1 [10],"12.1 upbm affinity estimate (log intensity, higher = more binding, comparable within an allelic series)"
same,binding signal,ALX3 [11],"13 upbm affinity estimate (log intensity, higher = more binding, comparable within an allelic series)"
same,binding signal,PROP1 [12],"12.4 upbm affinity estimate (log intensity, higher = more binding, comparable within an allelic series)"
same,binding signal,HESX1 [3],"10.9 upbm affinity estimate (log intensity, higher = more binding, comparable within an allelic series)"
same,binding signal,PROP1 [13],"12.6 upbm affinity estimate (log intensity, higher = more binding, comparable within an allelic series)"
same,binding signal,ALX3 [14],"11.6 upbm affinity estimate (log intensity, higher = more binding, comparable within an allelic series)"
same,binding signal,HESX1 [4],"12.5 upbm affinity estimate (log intensity, higher = more binding, comparable within an allelic series)"
same,binding signal,ALX3 [15],"11.3 upbm affinity estimate (log intensity, higher = more binding, comparable within an allelic series)"
same,binding signal,PROP1 [16],"8.3 upbm affinity estimate (log intensity, higher = more binding, comparable within an allelic series)"
same,binding signal,HESX1 [5],"8.53 upbm affinity estimate (log intensity, higher = more binding, comparable within an allelic series)"
same,binding signal,ALX1 [17],"13.2 upbm affinity estimate (log intensity, higher = more binding, comparable within an allelic series)"
same,binding signal,ALX3 [18],"8.81 upbm affinity estimate (log intensity, higher = more binding, comparable within an allelic series)"
ACAATTAA,binding signal,HESX1 [1],"12.1 upbm affinity estimate (log intensity, higher = more binding, comparable within an allelic series)"
same,binding signal,SHOX [6],"11.6 upbm affinity estimate (log intensity, higher = more binding, comparable within an allelic series)"
same,binding signal,ALX4,"12.9 upbm affinity estimate (log intensity, higher = more binding, comparable within an allelic series)"
same,binding signal,HESX1 [2],"12.2 upbm affinity estimate (log intensity, higher = more binding, comparable within an allelic series)"
same,binding signal,MSX2,"12.8 upbm affinity estimate (log intensity, higher = more binding, comparable within an allelic series)"
same,binding signal,ALX1 [7],"11.4 upbm affinity estimate (log intensity, higher = more binding, comparable within an allelic series)"
same,binding signal,ALX3 [8],"8.46 upbm affinity estimate (log intensity, higher = more binding, comparable within an allelic series)"
same,binding signal,SHOX [9],"9.44 upbm affinity estimate (log intensity, higher = more binding, comparable within an allelic series)"
same,binding signal,ALX1 [10],"11.1 upbm affinity estimate (log intensity, higher = more binding, comparable within an allelic series)"
same,binding signal,ALX3 [11],"12.3 upbm affinity estimate (log intensity, higher = more binding, comparable within an allelic series)"
same,binding signal,PROP1 [12],"11.2 upbm affinity estimate (log intensity, higher = more binding, comparable within an allelic series)"
same,binding signal,HESX1 [3],"8.86 upbm affinity estimate (log intensity, higher = more binding, comparable within an allelic series)"
same,binding signal,PROP1 [13],"11.1 upbm affinity estimate (log intensity, higher = more binding, comparable within an allelic series)"
same,binding signal,ALX3 [14],"10.4 upbm affinity estimate (log intensity, higher = more binding, comparable within an allelic series)"
same,binding signal,HESX1 [4],"10.8 upbm affinity estimate (log intensity, higher = more binding, comparable within an allelic series)"
same,binding signal,ALX3 [15],"9.93 upbm affinity estimate (log intensity, higher = more binding, comparable within an allelic series)"
same,binding signal,PROP1 [16],"7.71 upbm affinity estimate (log intensity, higher = more binding, comparable within an allelic series)"
same,binding signal,HESX1 [5],"7.77 upbm affinity estimate (log intensity, higher = more binding, comparable within an allelic series)"
same,binding signal,ALX1 [17],"12 upbm affinity estimate (log intensity, higher = more binding, comparable within an allelic series)"
same,binding signal,ALX3 [18],"8.59 upbm affinity estimate (log intensity, higher = more binding, comparable within an allelic series)"
TATTAGAA,binding signal,HESX1 [1],"8 upbm affinity estimate (log intensity, higher = more binding, comparable within an allelic series)"
same,binding signal,HESX1 [2],"8.34 upbm affinity estimate (log intensity, higher = more binding, comparable within an allelic series)"
same,binding signal,HESX1 [4],"7.87 upbm affinity estimate (log intensity, higher = more binding, comparable within an allelic series)"
CAATTAGC,binding signal,HESX1 [1],"13.2 upbm affinity estimate (log intensity, higher = more binding, comparable within an allelic series)"
same,binding signal,SHOX [6],"12.7 upbm affinity estimate (log intensity, higher = more binding, comparable within an allelic series)"
same,binding signal,ALX4,"13.5 upbm affinity estimate (log intensity, higher = more binding, comparable within an allelic series)"
same,binding signal,HESX1 [2],"13.3 upbm affinity estimate (log intensity, higher = more binding, comparable within an allelic series)"
same,binding signal,MSX2,"13.1 upbm affinity estimate (log intensity, higher = more binding, comparable within an allelic series)"
same,binding signal,ALX1 [7],"11.9 upbm affinity estimate (log intensity, higher = more binding, comparable within an allelic series)"
same,binding signal,ALX3 [8],"8.26 upbm affinity estimate (log intensity, higher = more binding, comparable within an allelic series)"
same,binding signal,SHOX [9],"9.99 upbm affinity estimate (log intensity, higher = more binding, comparable within an allelic series)"
same,binding signal,ALX1 [10],"11.5 upbm affinity estimate (log intensity, higher = more binding, comparable within an allelic series)"
same,binding signal,ALX3 [11],"12.6 upbm affinity estimate (log intensity, higher = more binding, comparable within an allelic series)"
same,binding signal,PROP1 [12],"11.8 upbm affinity estimate (log intensity, higher = more binding, comparable within an allelic series)"
same,binding signal,HESX1 [3],"9.79 upbm affinity estimate (log intensity, higher = more binding, comparable within an allelic series)"
same,binding signal,PROP1 [13],"11.9 upbm affinity estimate (log intensity, higher = more binding, comparable within an allelic series)"
same,binding signal,ALX3 [14],"10.7 upbm affinity estimate (log intensity, higher = more binding, comparable within an allelic series)"
same,binding signal,HESX1 [4],"11.7 upbm affinity estimate (log intensity, higher = more binding, comparable within an allelic series)"
same,binding signal,ALX3 [15],"10.1 upbm affinity estimate (log intensity, higher = more binding, comparable within an allelic series)"
same,binding signal,PROP1 [16],"7.57 upbm affinity estimate (log intensity, higher = more binding, comparable within an allelic series)"
same,binding signal,HESX1 [5],"7.74 upbm affinity estimate (log intensity, higher = more binding, comparable within an allelic series)"
same,binding signal,ALX1 [17],"12.8 upbm affinity estimate (log intensity, higher = more binding, comparable within an allelic series)"
same,binding signal,ALX3 [18],"8.45 upbm affinity estimate (log intensity, higher = more binding, comparable within an allelic series)"
AATTAACA,binding signal,HESX1 [1],"11.9 upbm affinity estimate (log intensity, higher = more binding, comparable within an allelic series)"
same,binding signal,SHOX [6],"11.9 upbm affinity estimate (log intensity, higher = more binding, comparable within an allelic series)"
same,binding signal,ALX4,"13.2 upbm affinity estimate (log intensity, higher = more binding, comparable within an allelic series)"
same,binding signal,HESX1 [2],"12 upbm affinity estimate (log intensity, higher = more binding, comparable within an allelic series)"
same,binding signal,MSX2,"12.4 upbm affinity estimate (log intensity, higher = more binding, comparable within an allelic series)"
same,binding signal,ALX1 [7],"11.7 upbm affinity estimate (log intensity, higher = more binding, comparable within an allelic series)"
same,binding signal,ALX3 [8],"8.55 upbm affinity estimate (log intensity, higher = more binding, comparable within an allelic series)"
same,binding signal,SHOX [9],"9.76 upbm affinity estimate (log intensity, higher = more binding, comparable within an allelic series)"
same,binding signal,ALX1 [10],"11.3 upbm affinity estimate (log intensity, higher = more binding, comparable within an allelic series)"
same,binding signal,ALX3 [11],"12.5 upbm affinity estimate (log intensity, higher = more binding, comparable within an allelic series)"
same,binding signal,PROP1 [12],"11.3 upbm affinity estimate (log intensity, higher = more binding, comparable within an allelic series)"
same,binding signal,HESX1 [3],"9.41 upbm affinity estimate (log intensity, higher = more binding, comparable within an allelic series)"
same,binding signal,PROP1 [13],"11.1 upbm affinity estimate (log intensity, higher = more binding, comparable within an allelic series)"
same,binding signal,ALX3 [14],"10.6 upbm affinity estimate (log intensity, higher = more binding, comparable within an allelic series)"
same,binding signal,HESX1 [4],"10.7 upbm affinity estimate (log intensity, higher = more binding, comparable within an allelic series)"
same,binding signal,ALX3 [15],"10.2 upbm affinity estimate (log intensity, higher = more binding, comparable within an allelic series)"
same,binding signal,PROP1 [16],"7.88 upbm affinity estimate (log intensity, higher = more binding, comparable within an allelic series)"
same,binding signal,HESX1 [5],"8.02 upbm affinity estimate (log intensity, higher = more binding, comparable within an allelic series)"
same,binding signal,ALX1 [17],"12.4 upbm affinity estimate (log intensity, higher = more binding, comparable within an allelic series)"
same,binding signal,ALX3 [18],"8.67 upbm affinity estimate (log intensity, higher = more binding, comparable within an allelic series)"
